Screening data as filed in PubChem BioAssay.
FBW7 act = FBW7 E3 ligase activators, primary screen, biochemical, AlphaScreen, human; F-box/WD repeat-containing protein 7 (Homo sapiens), Q969H0; AlphaScreen FBW7–phospho-cyclin E peptide binding, activator screen; normalized activity (activation), % at 26.1 µM; 650,000 compounds, 0.13% hits; in the data active = normalized activity above about 1.9%;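 also: purified mutant Fbw7 with reduced substrate affinity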
Target sequence (Q969H0 whole entry, looked up): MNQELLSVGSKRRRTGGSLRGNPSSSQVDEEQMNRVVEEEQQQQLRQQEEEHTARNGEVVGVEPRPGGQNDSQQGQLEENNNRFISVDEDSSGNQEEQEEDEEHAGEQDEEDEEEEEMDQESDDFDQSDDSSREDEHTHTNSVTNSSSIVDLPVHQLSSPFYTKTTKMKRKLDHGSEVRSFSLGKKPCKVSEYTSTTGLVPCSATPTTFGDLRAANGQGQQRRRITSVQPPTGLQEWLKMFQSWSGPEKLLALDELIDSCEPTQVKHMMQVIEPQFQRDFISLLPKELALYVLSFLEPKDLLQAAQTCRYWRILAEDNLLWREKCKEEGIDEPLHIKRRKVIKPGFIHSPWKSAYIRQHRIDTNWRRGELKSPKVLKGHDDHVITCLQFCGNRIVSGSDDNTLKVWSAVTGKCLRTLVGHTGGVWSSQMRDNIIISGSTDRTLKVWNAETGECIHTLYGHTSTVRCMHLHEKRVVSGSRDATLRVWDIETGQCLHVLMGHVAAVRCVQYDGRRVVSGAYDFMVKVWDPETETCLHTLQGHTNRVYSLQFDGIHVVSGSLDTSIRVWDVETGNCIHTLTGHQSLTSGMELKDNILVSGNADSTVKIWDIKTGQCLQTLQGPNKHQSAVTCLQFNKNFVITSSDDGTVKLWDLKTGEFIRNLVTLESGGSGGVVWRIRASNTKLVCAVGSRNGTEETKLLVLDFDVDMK
GPR151 activ = activators of human GPR151, primary screen, cell-based, PathHunter beta-arrestin, luminescence; PathHunter beta-arrestin GPR151 cells; activation, % at 11.2 µM; 650,000 compounds, 1% hits; in the data active = activation above about 4.9%;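 also: 0% = median of compound wells and 100% = cells with positive control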
MITF inh = MITF inhibitors, primary screen, biochemical, AlphaScreen, human; Microphthalmia-associated transcription factor (Homo sapiens), O75030; AlphaScreen MITF homodimerization, bead proximity signal; inhibition, % at 2.6 µM; 650,000 compounds, 0.91% hits; AID 1259374, 2018; in the data active = inhibition above about 50%;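 also: 0% = vehicle wells with protein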
TEAD-YAP block = TEAD-YAP interaction inhibition, primary screen, TEAD-YAP interaction inhibitor project, luminescence, HEK-TIYL cells; TEAD-Gal4/YAP UAS-luciferase luminescence; inhibition, % at 9.12 µM; 640,000 compounds, 1.4% hits; AID 1259422, 2018; in the data active = inhibition above about 32%;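 also: 0% = median of test compound wells and 100% = reference inhibitor wells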
GPR151 confirm = GPR151 activators, triplicate retest, confirmation, cell-based, PathHunter beta-arrestin, luminescence. shares compounds with GPR151 activ. GPR151 PathHunter beta-arrestin cells, 90 min; % of EA-reagent control over plate median. activation, % at 11.2 µM. 6,700 tested, under 10 active. AID 1508609, 2020;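 active = mean percent activation across replicates above the confirmation screen cutoff of 4.91%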
GPR119 ag = GPR119 activators in beta-arrestin cells, counter-screen for GPR151 activator project, cell-based, PathHunter beta-arrestin, luminescence, triplicate. activation, % at 11.2 µM. 6,700 compounds, 0.3% hits. 90 min; 0 = compound-well median, 100 = enzyme-acceptor control. shares compounds with GPR151 activ;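 active = mean percent activation in the counterscreen above 29.09%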;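 also: counterscreen on off-target GPR119 to flag nonselective hits from the GPR151 activator screen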
Active calls of the source: *; x = not tested or not shown. Rows were chosen to be rich in hits. Some 3.4% of all compounds tested hit in one or more screens of this group.

SMILES | FBW7 act | GPR151 activ | MITF inh | TEAD-YAP block | GPR151 confirm | GPR119 ag
CCN(CC)C(=O)N1CCC(NC(=O)c2ccc([N+](=O)[O-])cc2)CC1 | 0.1 | -0.3 | 4.9 | -7.4 | x | x
C#CCOc1cc(OC)c(OC)c(OC)c1 | -0.1 | 5.6* | 7.6 | 2.4 | -1.4 | -4.8
O=C(Nc1cccc(Cl)c1)N1CCN(c2ccc(Nc3cccnc3)nn2)CC1 | 0.1 | 6.1* | 15.8 | -3.8 | 0.8 | 1.3
COc1ccc(C2C(=O)N(C3CCCC3)CC(=O)N2Cc2cccs2)cc1 (centres undefined) | 0.0 | 11.0* | -1.6 | 1.7 | 1.1 | 13.8
Cc1nc2ccccc2c(=O)n1Cc1ccc(F)cc1 | 0.5 | -0.6 | 8.7 | 1.5 | x | x
CC(=O)c1cccc(NC(=O)N2CCCC2C(=O)Nc2cccc(C)c2)c1 (centres undefined) | -0.1 | 14.5* | -3.2 | -6.4 | 0.3 | 14.0
CCOc1ccc(N2C(=O)/C(=C/c3ccc(C(=O)OC)cc3)NC2=S)cc1 | 0.0 | 0.8 | -15.8 | -9.0 | x | x
COC(=O)c1ccccc1NC(=O)C(C)N(c1ccc(Cl)cc1)S(C)(=O)=O (centres undefined) | -0.1 | 6.8* | -0.8 | 3.2 | -0.3 | 8.4
COc1ccc(CCNc2cc(-c3ccc(OC)nc3)ncn2)cc1 | 0.1 | 5.2* | 6.3 | 10.7 | 1.6 | -4.1
COc1cccc(NC(=O)CSc2nc3ccccc3c(=O)n2CCc2ccc(OC)c(OC)c2)c1 | -0.1 | 5.0* | 4.4 | -0.7 | -1.1 | -13.7
Cc1ccnc(NC(c2cccc(C)n2)c2ccc3cccnc3c2O)c1 (centres undefined) | -0.3 | -1.0 | 26.2 | 18.6 | x | x
Cc1ccccc1NS(=O)(=O)c1ccc(-c2ccc(-n3cnnn3)cc2)cc1 | -0.2 | 5.7* | -1.4 | -13.4 | 1.3 | 11.7
Cc1cccc(NC(=O)Nc2cnn(-c3cccc(C(=O)NOCc4ccccc4)c3)c2)c1 | 0.1 | 4.9* | 13.6 | -3.7 | -0.4 | -7.4
COc1cc(OC)cc(-n2nc(C(=O)N3CCCCC3)c3ccccc3c2=O)c1 | -0.1 | 12.8* | 10.1 | 5.7 | -0.3 | -0.3
Cc1c(C(=O)N2CCN(c3ccccc3F)CC2)sc2ncn(CC(=O)Nc3ccc(C(C)C)cc3)c(=O)c12 | 0.0 | -0.4 | 9.2 | 9.3 | x | x
CCOc1cc(C(NC(=O)C(C)C)c2cc([N+](=O)[O-])c3cccnc3c2O)ccc1O (centres undefined) | -0.6 | 1.0 | 34.9 | 8.9 | x | x
Cc1ccc(C(=O)NC(C)C2CC3CCC2C3)cc1 (centres undefined) | -0.1 | 10.4* | -0.2 | -12.2 | 0.8 | 2.8
COC(=O)C1=CN(Cc2ccc(F)cc2)C=C(C(=O)OC)C1c1cccc(O)c1 | 0.0 | 5.2* | 2.7 | 1.6 | -0.4 | 10.1
CN(C)c1ccc(NC(=O)CCN2C(=O)C3C4C=CC(C4)C3C2=O)cc1 (centres undefined) | 0.1 | 5.2* | -0.7 | -14.6 | 0.4 | -14.2
CCCC(C)NS(=O)(=O)c1c(C)cc(C)cc1C (centres undefined) | 0.3 | 7.7* | 2.6 | -5.4 | 0.6 | 0.3
CC(=O)N1CCCN(c2nc(CN3CCC(C)CC3)nc3c(C)cccc23)CC1 | 0.0 | -1.3 | 13.8 | 0.7 | x | x
CCCCCNC(CC(=O)Nc1cc(C)ccc1C)C(=O)O (centres undefined) | -0.1 | -0.8 | 1.4 | 7.1 | x | x
COC(=O)C1=C(O)/C(=C/c2cc(C)n(-c3cc(C)ccc3C)c2C)N=C1C | -0.4 | 5.2* | -8.9 | 8.6 | -1.1 | -8.3
COc1ccc(S(=O)(=O)Oc2ccc(C=C3C(=O)NC(=O)NC3=O)cc2)cc1 | -0.8 | 5.3* | 8.7 | 1.6 | 0.7 | 10.2
CCN(CC)C(=O)C1CCCN(c2nc(NCCCN3CCCC3=O)c3ncn(CCN4CCCC4=O)c3n2)C1 (centres undefined) | -0.1 | -1.6 | 3.4 | -1.1 | x | x
SMILES | FBW7 act | GPR151 activ | MITF inh | TEAD-YAP block | GPR151 confirm | GPR119 ag
C/C(=N\NC(N)=O)c1c(O)c2ccccc2oc1=O | -0.2 | 7.4* | -3.0 | 6.1 | 0.4 | 4.7
CC(C)n1c(Nc2ccccc2)nc2c(NCCc3ccc(O)cc3)ncnc21 | 0.0 | 6.1* | -0.7 | 29.8 | -1.1 | -10.6
OCCC1CN(Cc2cc(F)cc(F)c2)CCN1Cc1ccccc1F (centres undefined) | 0.0 | 0.1 | 14.6 | 3.4 | x | x
O=C(N/N=C/c1cc([N+](=O)[O-])ccc1O)C12CC3CC(CC(C3)C1)C2 | 0.0 | 5.1* | 0.3 | 4.1 | -0.2 | 6.9
CCN(C(=O)Cn1c(=O)oc2cc(Cl)ccc21)c1ccccc1 | -0.1 | 0.3 | 9.6 | 12.2 | x | x
CCOC(=O)c1sc(N)c(C#N)c1CSc1nnc(-c2ccco2)o1 | 0.0 | 0.5 | 6.4 | -12.1 | x | x
Cc1ccc(NC(=O)CN2CCC(C(=O)NCc3ccccn3)CC2)cc1 | 0.0 | -0.4 | 3.9 | -2.5 | x | x
O=C(Cc1ccccc1Cl)Nc1ccc2c(c1)OCO2 | 0.0 | 1.3 | -2.5 | -1.3 | x | x
CC1Cc2ccccc2N1C(=O)Nc1ccc(F)cc1 (centres undefined) | 0.6 | 5.5* | 11.4 | -7.0 | -0.6 | -20.2
CCN(CC)S(=O)(=O)c1ccc(N/N=C/c2ccc(O)cc2)nc1 | 0.0 | 5.7* | 22.3 | 1.8 | 0.5 | 3.4
O=C1CCCN1CCCNc1nc(NCc2cccc(C(F)(F)F)c2)c2ncn(C3CCCCC3)c2n1 | 0.1 | 5.9* | 8.0 | -11.0 | 0.6 | 0.7
CC[n+]1c(/C=C/N(C)c2ccccc2)oc(-c2ccccc2)c1-c1ccccc1 | 0.0 | 5.7* | 1.9 | 91.7* | 0.5 | 18.4
Nc1nc(NCCOc2ccccc2)cc(Nc2ccccc2)n1 | -0.3 | 0.8 | 2.0 | -13.1 | x | x
CCn1c(=N)c(C(=O)NCCOC)cc2c(=O)n3cccc(C)c3nc21 | 0.0 | -1.0 | 8.2 | 13.8 | x | x
Clc1ccc(Sc2ncnc3sc4c(c23)CCCC4)cc1 | 0.1 | 15.1* | -0.8 | -4.5 | 0.1 | -11.2
Cn1ccnc1C1CCCCN1C(=O)c1cc(Cc2ccc(F)cc2)no1 (centres undefined) | -0.1 | -1.0 | -13.3 | -10.6 | x | x
CC(C)(C)NC(=O)C(=O)NNC(=O)c1ccc(Cl)cc1 | 0.1 | -0.2 | -9.5 | -4.5 | x | x
Fc1ccc(C(c2nnnn2Cc2ccco2)N2CCN(Cc3ccccc3)CC2)cc1 (centres undefined) | -0.2 | 5.8* | -0.8 | -2.0 | 0.1 | -1.8
COc1ccc(CC(=O)Nc2ccc(CC#N)cc2)cc1 | 0.0 | -1.6 | 7.4 | -9.0 | x | x
CCc1ccccc1NC(=O)CC1Nc2cc(C)c(C)cc2NC1=O (centres undefined) | 1.3 | -0.9 | 6.4 | -4.5 | x | x
N#CC1=C(S)N(c2ccccc2)C(c2cccs2)NC1=O (centres undefined) | -0.4 | 6.9* | -8.4 | -8.3 | 0.2 | 7.2
CCCCn1c(CNC(=O)c2cccc(C)c2)nnc1SCC(=O)Nc1sc(C(=O)OCC)c(C)c1C(=O)OCC | -0.1 | 1.1 | -14.3 | -0.6 | x | x
